Assay outcomes from PubChem.
Fam108B counter = blocks mouse Fam108B hydrolase in RBBP9 counter-screen. recombinant Fam108B, FP-Rh probe fluorescence polarization. inhibition, % at 9.51 µM. 300,000 tested, 0.33% active;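 active = inhibition above the screen mean inhibition plus 3 SD, computed separately per campaign, cut at about 18% in these data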;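 also: inhibitors lower polarization as less probe binds the enzyme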
PAFAH1B3 inh = PAFAH1B3 (human) inhibition. inhibition, % at 3.39 µM. 340,000 tested, 0.28% active. AID 492972. recombinant PAFAH1B3, FP-rhodamine probe, fluorescence polarization;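 active = inhibition above the screen-wide average of all tested compounds plus 3 SD, cut at about 25% in these data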;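 also: 0% = enzyme with DMSO only and 100% = wells lacking PAFAH1B3 protein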
Target sequence (Q15102 whole entry, looked up): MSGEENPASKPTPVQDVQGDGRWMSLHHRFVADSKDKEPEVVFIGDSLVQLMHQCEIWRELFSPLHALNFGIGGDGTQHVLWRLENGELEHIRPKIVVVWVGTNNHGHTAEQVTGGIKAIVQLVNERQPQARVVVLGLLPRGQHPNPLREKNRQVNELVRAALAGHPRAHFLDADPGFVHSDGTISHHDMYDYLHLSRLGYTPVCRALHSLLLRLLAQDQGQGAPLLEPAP
PAFAH2 inh = PAFAH2 (human) inhibition | recombinant PAFAH2, FP-rhodamine activity probe, fluorescence polarization | AID 492956 | 340,000 tested, 0.99% active | Q99487 | inhibition, % at 3.39 µM;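 active = inhibition above the mean over all tested compounds plus 3 SD, cut at about 30% in these data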;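 also: inhibitors block probe labeling of enzyme so polarization drops; 0% = enzyme with DMSO and 100% = wells lacking PAFAH2 protein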
pPAFAH FP inh = pPAFAH (human) enzyme inhibition. recombinant pPAFAH, FP-rhodamine probe fluorescence polarization. AID 463082. Q13093. inhibition, % at 3.39 µM. 330,000 tested, 1.5% active;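 active = inhibition above the mean inhibition across the screen plus 3 SD, cut at about 25% in these data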;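 also: inhibitors block binding of the rhodamine activity-based probe so polarization drops; 0% = enzyme with DMSO and 100% = wells lacking pPAFAH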
PME-1 inh = PME-1 (human) inhibition | Q9Y570 | recombinant PME-1, FP-Rh probe fluorescence polarization | inhibition, % at 5.9 µM | 320,000 tested, 0.53% active;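 active = inhibition above the campaign mean of all compounds plus 3 SD, cut at about 26% in these data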;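 also: competitive labeling of PME-1 active site by serine hydrolase directed probe; 0% = PME-1 with DMSO and 100% = wells lacking PME-1 enzyme; inhibitors block probe labeling so polarization falls and inhibition rises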
Target sequence (Q9Y570 whole entry, looked up): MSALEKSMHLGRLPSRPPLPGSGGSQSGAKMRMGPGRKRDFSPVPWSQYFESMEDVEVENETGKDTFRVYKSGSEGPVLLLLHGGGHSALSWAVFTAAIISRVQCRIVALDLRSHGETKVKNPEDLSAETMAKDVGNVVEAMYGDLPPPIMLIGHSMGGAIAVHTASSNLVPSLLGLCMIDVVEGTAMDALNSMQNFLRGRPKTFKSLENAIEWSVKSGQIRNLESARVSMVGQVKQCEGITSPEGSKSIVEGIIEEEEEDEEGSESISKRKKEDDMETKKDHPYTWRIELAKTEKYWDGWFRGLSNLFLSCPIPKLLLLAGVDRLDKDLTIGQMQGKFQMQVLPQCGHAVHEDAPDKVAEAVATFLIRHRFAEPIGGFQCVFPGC
PAFAH1B2 FP inh = blocks human PAF acetylhydrolase 1b catalytic subunit 2. P68402. recombinant PAFAH1B2, FP-rhodamine activity probe, fluorescence polarization. inhibition, % at 3.39 µM. 340,000 tested, 1.2% active;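 active = inhibition above the mean of all tested compounds plus 3 SD, cut at about 24% in these data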;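 also: 0% = enzyme with DMSO and 100% = wells lacking PAFAH1B2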
* marks the source's active call; other numbers are inactive results; / = no result shown. Most compounds without a hit are left out; they make up all but 2.9% or so of the library.

SMILES	Fam108B counter	PAFAH1B3 inh	PAFAH2 inh	pPAFAH FP inh	PME-1 inh	PAFAH1B2 FP inh
Cc1cc(CSCc2ccc(Cl)cc2)no1	0	-3	0	3	0	27*
Cc1ccc(-n2cccc2C(=O)NS(=O)(=O)c2ccc(C)cc2)cc1	-1	0	-4	1	10	28*
OCC[C@H]1C[C@H](O)[C@@H](O)[C@]2(CCCc3ccccc3O2)O1	0	7	4	1	0	-1
O=C(NCCOc1ccccc1)C1Nc2ccc(OC(F)(F)F)cc2C2C=CCC12 (stereo not drawn)	-2	18	4	4	3	-1
CCN(CC)C(=O)[C@H]1CC(CC(=O)NC/C=C(\C)CCC=C(C)C)C(=O)N2CCc3c([nH]c4ccccc34)[C@]12C (stereo partly drawn)	/	10	-3	28*	/	4
Nc1ccc2oc(-c3ccccc3Cl)cc(=O)c2c1O	-1	6	4	28*	9	8
O=C(COC(=O)CNC(=O)c1ccc(Br)cc1)NCCC1=CCCCC1	-2	7	5	11	-2	1
Cc1cccc(/C=N/c2sc3c(c2C#N)CCN(Cc2ccccc2)C3)c1O	0	1	-10	7	0	-1
O=C(NCCc1c[nH]c2ccccc12)C(=O)c1c[nH]c2ccccc12	1	-1	-6	10	5	5
CCc1c(O)nc(SCC(=O)c2ccccc2)n(-c2ccccc2)c1=O	-2	9	14	26*	3	1
CC1CCCC(NC(=O)COC(=O)Cc2ccc(Br)cc2)C1C (stereo not drawn)	1	/	/	25*	-2	/
COc1ccc(C(=O)/C=C/Nc2c(C)n(C)n(-c3ccccc3)c2=O)cc1OC	-2	3	0	4	-1	2
CCOc1ccc(/C=C2\CCCc3c2nc2ccccc2c3C(=O)O)cc1OC	11	28*	19	16	4	6
CC1CCN(S(=O)(=O)c2ccc3c(c2)oc(=O)n3C)CC1	1	6	-6	0	-1	25*
CN(CC(=O)Nc1ccccc1Cl)C(=O)COC(=O)c1cccs1	/	10	1	-2	/	2
CCOc1ccc(NC(=O)Cn2nnc(-c3ccc(C(N)=O)cc3)n2)cc1S(=O)(=O)N1CCCC1	/	12	2	/	/	1
COc1ccc(OC)c(C(=O)CN2CCN(S(=O)(=O)c3ccc(Br)cc3)CC2)c1	5	5	3	7	6	29*
O=Cc1ccc(O)c(O)c1	-5	9	1	1	-2	-3
N#Cc1c(NC(=O)c2ccco2)sc2c1CCC2	6	4	-50	30*	2	11
O=C(O)CCc1c(C(=O)O)[nH]c2ccccc12	2	5	-4	5	-2	2
Cc1ccc(C(=O)COC(=O)CCS(=O)(=O)c2ccccc2)cc1[N+](=O)[O-]	/	5	8	13	-4	8
COC(=O)c1cc(Br)c(=O)n(-c2ccccc2F)c1	2	7	-3	0	3	-1
CC1CCN(CCCNC(=O)CCNC(=O)Cn2cnc3ccccc3c2=O)CC1	1	5	-1	1	5	4
COc1ccc(S(=O)(=O)N2CCOCC2)cc1NC(=O)CN1CCCCCC1	1	3	4	0	-1	-2
CS(=O)(=O)c1ccc(Cl)c(NC(=O)COC(=O)c2ccc(-n3cnnn3)cc2)c1	-2	5	24	-4	-3	0
SMILES	Fam108B counter	PAFAH1B3 inh	PAFAH2 inh	pPAFAH FP inh	PME-1 inh	PAFAH1B2 FP inh
CC1CC(C)CN(CCCNC(=O)CCC(=O)N2CC(C)Oc3ccccc32)C1 (stereo not drawn)	-2	6	1	0	-1	2
CN(C(=O)CSc1ncnc2sccc12)C1CCCCC1	/	6	-1	3	1	9
CCCc1cc(Nc2ccccc2C)n2ncnc2n1	2	3	-1	7	-7	2
COc1ccc(N2CCN(C(=O)c3ccc(N(C)S(=O)(=O)c4ccc(C)cc4)cc3)CC2)cc1	-4	4	4	9	-4	-2
CCOC(=O)c1cc(-c2ccc(OC)cc2)nn1-c1ccc(C(=O)O)cc1	0	-7	5	31*	-2	2
Cc1cc(S(=O)(=O)Nc2c(C)ccc3nsnc23)ccc1F	1	7	-4	3	-1	5
C[C@H]1COC(=O)[C@@H](Cc2ccc(F)cc2)CC/C=C/C[C@@H](CC(=O)N(CCO)Cc2ccccc2)C(=O)N1	/	4	2	4	/	26*
CCCCC(CC)CNS(=O)(=O)c1ccc2c(c1)CCN2C(=O)CCC(=O)O (stereo not drawn)	1	9	-3	32*	0	16
Cc1ccc(C)c(N2CCN(C(=O)c3ccc(Cn4c(=S)[nH]c5ccc(N6CCOCC6)cc5c4=O)cc3)CC2)c1	1	2	4	27*	3	-4
Cn1c(=O)c(NC2CCCCC2)c2c3c(cccc31)C(=O)c1ccccc1-2	/	14	10	/	/	5
Cn1c(=O)[nH]c(=O)c2c1nc(NC1CCCCC1)n2Cc1ccccc1	6	5	2	3	-8	7
COCc1nnc(NC(=O)CCCOc2ccccc2)s1	2	11	-2	34*	2	2
C/C(CC(C)(C)C1CCCCC1)=N\NC(N)=S	1	2	2	6	1	41*
O=C(CN1C(=O)S/C(=C\c2ccc(Cl)cc2)C1=O)NNC(=O)c1ccccc1O	-1	4	7	29*	-2	2
CCOCCCNC(=O)NC12CC3CC(CC(C3)C1)C2	3	-4	10	-1	1	6
O=C(COC(=O)CCNS(=O)(=O)c1ccc(Cl)cc1)NCc1ccco1	-1	2	3	27*	-2	14
O=C(NCC1CCCO1)c1cccc2c1C(=O)c1ccc(N3CCC(Cc4ccccc4)CC3)cc1S2(=O)=O (stereo not drawn)	/	-1	-14	33*	/	-9
O=C(O)c1ccc2nc(-c3ccco3)c(-c3ccco3)nc2c1	/	52*	40*	/	/	24*
Cc1ccc(C(=O)O)cc1NC(=O)CSc1nnc(-c2ccccc2F)n1C1CCCCC1	/	9	6	3	/	26*
Cc1ccc(OCCC(=O)OCC(=O)NC2CCCC(C)C2C)cc1 (stereo not drawn)	/	5	-3	22	/	34*
